Assay outcomes (PubChem)
Hits are enriched below; roughly 4.1% of the tested compounds scored in any of these assays.
NSD2 HMT inh – blocks human histone methyltransferase NSD2. O96028. 310,000 compounds, 0.54% hits. NSD2 peptide methylation, AlphaScreen, 120 min. inhibition, % at 12.5 µM. AID 743445; in the data active means inhibition above about 50%
Target sequence (O96028 whole entry, looked up): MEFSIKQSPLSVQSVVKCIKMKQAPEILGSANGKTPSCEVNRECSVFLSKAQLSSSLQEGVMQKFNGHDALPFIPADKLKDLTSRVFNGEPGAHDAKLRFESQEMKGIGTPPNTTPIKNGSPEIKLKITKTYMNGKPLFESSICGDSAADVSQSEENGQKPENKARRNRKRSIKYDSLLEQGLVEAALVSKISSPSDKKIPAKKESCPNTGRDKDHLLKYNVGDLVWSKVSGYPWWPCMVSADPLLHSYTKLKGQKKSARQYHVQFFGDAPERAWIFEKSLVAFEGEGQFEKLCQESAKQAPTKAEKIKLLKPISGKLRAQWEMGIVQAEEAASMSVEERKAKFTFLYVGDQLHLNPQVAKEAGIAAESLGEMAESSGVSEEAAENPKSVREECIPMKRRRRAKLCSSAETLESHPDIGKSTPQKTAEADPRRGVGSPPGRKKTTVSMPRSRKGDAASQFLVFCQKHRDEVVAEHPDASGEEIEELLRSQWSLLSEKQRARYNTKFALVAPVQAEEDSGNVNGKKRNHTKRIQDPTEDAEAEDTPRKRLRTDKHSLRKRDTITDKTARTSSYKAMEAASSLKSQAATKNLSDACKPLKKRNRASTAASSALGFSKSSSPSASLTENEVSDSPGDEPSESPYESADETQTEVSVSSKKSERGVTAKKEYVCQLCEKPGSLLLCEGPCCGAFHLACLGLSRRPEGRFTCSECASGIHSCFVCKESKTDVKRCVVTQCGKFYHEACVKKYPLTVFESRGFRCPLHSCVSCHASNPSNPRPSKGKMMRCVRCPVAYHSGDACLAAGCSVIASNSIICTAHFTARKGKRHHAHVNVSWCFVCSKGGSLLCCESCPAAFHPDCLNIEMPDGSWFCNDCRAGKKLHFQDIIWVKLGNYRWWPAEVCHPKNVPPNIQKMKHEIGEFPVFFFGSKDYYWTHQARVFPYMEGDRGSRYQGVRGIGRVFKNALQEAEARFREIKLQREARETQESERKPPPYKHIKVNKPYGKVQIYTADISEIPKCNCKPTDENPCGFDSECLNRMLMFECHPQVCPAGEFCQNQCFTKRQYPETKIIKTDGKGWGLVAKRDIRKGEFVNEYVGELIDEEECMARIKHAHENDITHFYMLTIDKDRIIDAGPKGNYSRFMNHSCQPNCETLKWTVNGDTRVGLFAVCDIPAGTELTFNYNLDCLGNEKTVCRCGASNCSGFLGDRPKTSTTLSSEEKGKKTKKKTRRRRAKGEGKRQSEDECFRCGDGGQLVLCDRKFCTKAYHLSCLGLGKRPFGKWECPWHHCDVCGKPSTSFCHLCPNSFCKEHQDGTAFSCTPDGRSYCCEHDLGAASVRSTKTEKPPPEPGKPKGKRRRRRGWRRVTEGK
CFTR F508del cor – correctors of CFTR F508del function in bronchial epithelial cells; 350,000 compounds, 0.36% hits; AID 720511; CFBE cells, YFP halide quenching; stimulated with forskolin plus potentiator P3; % fluorescence drop versus neutral controls; activity (quench increase), % at 7.58 µM;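 active means mean added fluorescence quench of at least 8% versus neutral control, with both replicates also reaching 8%; inconclusive means only one of the mean or replicate conditions met; inactive means mean below 8% and not both replicates reaching 8%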;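 further: cells transiently co-express mutant CFTR-F508del with the halide-sensitive YFP; corrector assay measuring rescue of mutant channel to the surface after 24 h compound exposure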
PglD DTNB – inhibitors of Campylobacter jejuni PglD acetyltransferase; 360,000 compounds, 0.098% hits; purified PglD enzyme, DTNB colorimetric CoA detection; inhibition, % at 12.5 µM; in the data active means inhibition above about 16%, passing the limit was not always enough; inconclusive means no clear call, values can overlap the other calls
Env fusion inh – HIV envelope-mediated fusion inhibition | HeLa-JRFL Env/CEM21 cell fusion, luciferase | inhibition, % at 12.3 µM | 360,000 compounds, 1.1% hits;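 active means mean replicate inhibition score of at least 50 and every replicate individually at or above 50; inconclusive means only one of the two criteria met; inactive means mean below 50 and not all replicates reaching 50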;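 further: 0% = plate neutral controls and 100% = maraviroc near 300 nM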
Casp6 inh – inhibitors of human caspase-6. P55212. purified caspase-6, Z-VEID-R110 cleavage fluorescence. inhibition, % at 12.5 µM. 350,000 compounds, 0.53% hits. AID 686996;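 active means mean inhibition across replicates at least about 35%, with every replicate also reaching that limit, limit read from the data; inconclusive means only one of the two criteria met; inactive means neither criterion met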;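 further: 0% = median of neutral control wells and 100% = no fluorescence left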
ALR inh – human ALR oxidase inhibition via reduced H2O2. P55789. 290,000 compounds, 3.8% hits. purified ALR, DTT oxidation, H2O2 HRP-luminol luminescence. AID 485317. inhibition, % (concentration not given with the values);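 active means mean replicate inhibition above about 79%, with every replicate also reaching it, limit read from the data; inconclusive means only one of the two criteria met; inactive means mean below limit and not every replicate reaching it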
Numbers without * were called inactive; ? = inconclusive; · = no result given; ! = not confirmed by another sample; [ ] = dose if it differs, or a comment.

SMILES	NSD2 HMT inh	CFTR F508del cor	PglD DTNB	Env fusion inh	Casp6 inh	ALR inh
Cc1[nH]n(-c2ccccc2)c(=O)c1Sc1ccc(Cl)cc1	4	·	9	10	·	22
O=C(CC1CC1)N[C@H]1CC[C@@H](CCNS(=O)(=O)c2ccc(Cl)cc2)O[C@H]1CO	·	-3	-1	15[16.7 µM]	-2	·
CCN(CCCNC(=O)CCNC(=O)Cn1cnc2ccccc2c1=O)c1cccc(C)c1	-6	·	4	-217	·	99*
CN1c2ccc(-c3cccc(F)c3)cc2[C@@H]2[C@@H](CCN2C(=O)c2ccccc2F)[C@H]1CO	·	5	1	·	1	·
COc1ccc2c3c([nH]c2c1)[C@@H](CO)N(C(=O)Cc1ccccc1)CC31CCN(C(=O)Nc2ccccc2F)CC1	·	-2	·	·	-1	·
O=C(NC1CCCCC1)C(c1ccccn1)N(C(=O)Cc1cccs1)c1ccc(Cl)cc1 (stereo not given)	24	·	1	26	·	-16
COc1cc(Nc2c3ccccc3nc3ccccc23)cc(OC)c1OC	17	8	3	-76	3	94*
COc1ccc2c3c([nH]c2c1)[C@@H](CO)N(C(C)=O)CC31CCN(C(=O)CN2CCOCC2)CC1	·	2	·	·	1	·
COCCCn1c(=S)[nH]c2sc3c(c2c1=O)CCCS3	9	0	·	-39	7	99*
Cc1ccc(S(=O)(=O)N2CCC(=O)N(C(COCc3ccccc3)Cc3ccccc3)CC2)cc1 (stereo not given)	·	-5	4	7	4	0
O=c1c(-c2ccc(O)cc2O)coc2cc(O)cc(O)c12	·	-2	-2	·	8	81*
CC(C)[C@H](NC(=O)c1ccco1)C(=O)OCC(=O)c1ccc2c(c1)NC(=O)CO2	3	3	·	17	1	100*
O=C(Nc1ccc(C(=O)N2CCCC2)cc1)c1ccc2c(c1)OCO2	3	0	1	·	44*	-8
O=C(C[C@@H]1CC[C@@H](NC(=O)c2ccncc2)[C@H](CO)O1)Nc1ccc(-c2ccccc2)cc1	·	1	·	·	2	·
C[C@H](CO)N1C[C@H](C)[C@@H](CN(C)Cc2ccc(Cl)c(Cl)c2)Oc2c(NC(=O)Nc3ccc(C(F)(F)F)cc3)cccc2C1=O	·	3	-3	9[16.7 µM]	2	·
C[C@@H]1CN([C@@H](C)CO)C(=O)c2cc(NC(=O)c3ccncc3)ccc2O[C@@H](C)CCCCO[C@H]1CN(C)S(C)(=O)=O	·	3	-3	5[16.7 µM]	·	·
COc1cccc(N2CCN(Cc3ccco3)CC2)c1	4	1	3	4	-11	87*
COc1cccc(CNCc2cccc(OC)c2O)c1O	3	0	·	-4	-1	·
CCOc1cc(/C=N/Nc2nc(Nc3ccccc3)nc(N3CCCCC3)n2)ccc1OCC(=O)O	·	-1	3	-4	3	97*
COCC(=O)N(C)C[C@@H]1Oc2cc(-c3ccccc3F)ccc2S(=O)(=O)N([C@H](C)CO)C[C@@H]1C	·	1	-7	-5[16.7 µM]	0	·
COc1ccc(/C=C2\SC(=Nc3ccccc3OC)NC2=O)cc1	8	6	-7	1	1	8
CCOc1ccc(NC(=S)NC(C)C(c2ccccc2)N2CCN(C)CC2)cc1 (stereo not given)	4	0	·	-16	2	-10
c1cc(SC2CCCCC2)cc(-c2nc3cnccn3c2NC2CCCCC2)c1	·	0	-1	59*	-1	-1
COc1cc(/C=C2\SC(=Nc3ccccc3OC)NC2=O)ccc1O	6	0	-2	-16	2	99*
CCOc1ccc(N2CC(NS(=O)(=O)c3cccs3)CC2=O)cc1 (stereo not given)	-1	-1	3	56*	0	·
SMILES	NSD2 HMT inh	CFTR F508del cor	PglD DTNB	Env fusion inh	Casp6 inh	ALR inh
COc1ccc(-c2ccc(C(C)=O)cc2)cc1[C@H]1[C@H]2C=CC[C@@H](C)[C@@H]2C(=O)N1Cc1ccccc1	·	0	-3	26	3	-2
c1coc(-c2nc3c4ccccc4ccn3c2Cc2ccsc2)c1	·	1	·	63*	15	·
Clc1ccc(CN=C2Nc3ccccc3CS2)cc1	3	·	·	-241	·	-7
CC(Oc1ccc(S(=O)(=O)N2CCCC2)cc1[N+](=O)[O-])C(=O)N(C)c1ccccc1 (stereo not given)	1	8	4	0	1	-5
CC1(C)CC(=O)C=C(c2ccc(F)cc2OCc2ccccc2)C1	·	5	-2	77*	-1	-1
O=[N+]([O-])c1ccc(Sc2ccccc2Cl)nc1	3	·	-8	12	·	-3
COc1ccc2c3c(n(C)c2c1)[C@@H](CO)N(C(=O)Nc1ccc(F)cc1)CC31CN(S(=O)(=O)c2cccs2)C1	·	5	·	·	·	·
CCC(=O)N(C)C[C@@H]1Oc2cc(C#Cc3ccccc3)ccc2S(=O)(=O)N([C@@H](C)CO)C[C@H]1C	·	1	1	59*[16.7 µM]	-3	·
C[C@@H]1C[C@H](Nc2ccccc2)c2ccccc2N1C(=O)c1cccnc1	1	·	10	·	·	27
C=CCc1c(C)nc(SCc2nc3ccccc3c(=O)[nH]2)[nH]c1=O	1	·	10	·	·	7
CCN(CC)CCCN(C(=O)c1cccc(C)c1)c1nc(-c2ccc(OC)cc2)cs1	25	1	6	24	-36	96*
CC(C)c1ccc(S(=O)(=O)/N=C2\C=C(NS(=O)(=O)c3ccccc3)C(=O)c3ccccc32)cc1	112*	-1	3	18	22	72
CCN(CC)C(=O)CSc1nc(O)c(Cc2ccc(OC)cc2)c(=O)[nH]1	0	-1	0	7	2	98*
O=C(COC(=O)c1ccc([N+](=O)[O-])s1)Nc1ccc(Cl)cn1	11	-2	·	-12	6	-21
COc1ccc(NC(=O)CSc2c3c(nc4cc(Cl)ccc24)CCCC3)cc1OC	0	3	·	·	2	99*
C[C@@H]1CN([C@@H](C)CO)C(=O)Cc2cc(NC(=O)C3CC3)ccc2O[C@@H]1CN(C)Cc1ccc2c(c1)OCO2	·	3	-4	4[16.7 µM]	-2	·
CC(=O)Nc1ccc(S(=O)(=O)N(Cc2ccccc2)C(C)C)cc1	2	·	-2	84*	·	11
CCC(=O)NNC(=S)NC(=O)c1ccc(C)cc1	-3	-1	·	6	-3	99*
O=C(C1=C[C@@H](c2ccc3c(c2)OCO3)C[C@@H](OCc2ccc(CO)cc2)O1)N1CCN(Cc2ccccc2)CC1	·	2	·	2[16.7 µM]	-2	·
